High-throughput results from PubChem.
AMA1-RON2 inh = disrupts binding of P. falciparum AMA1 to RON2; Potency, µM (top dose mostly 58.2 µM), without a hit: at the highest dose activity change, negative = inhibition, usual class: inhibitors; AlphaScreen AMA1-biotinylated RON2 peptide binding; AID 720542; 0.2% of 360,000 active;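 also: 0% = vehicle wells and -100% = peptide control; nearly all actives have a fitted effect of over 45% in size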
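AMA1 (3D7) with his tag at 25 nM final met compounds first, then biotinylated RON2 peptide at 25 nM; detection used donor plus acceptor beads, 10 µg/mL apiece, read by AlphaScreen after 30 min at room temperature.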
AmpC inh no detg = blocks E. coli AmpC beta-lactamase in detergent-free assay. Potency, µM (highest dose often 57.1 µM), without a hit: top-dose activity change, negative = inhibition, usual class: inhibitors. AmpC nitrocefin hydrolysis, absorbance 480 nm, 0.0001% Triton. AID 485341. 0.52% of 330,000 active;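 also: plate controls were no compound for no effect and no enzyme for full effect; nearly all actives have a fitted effect of over 20% in size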
Target sequence (P00811 whole entry, looked up): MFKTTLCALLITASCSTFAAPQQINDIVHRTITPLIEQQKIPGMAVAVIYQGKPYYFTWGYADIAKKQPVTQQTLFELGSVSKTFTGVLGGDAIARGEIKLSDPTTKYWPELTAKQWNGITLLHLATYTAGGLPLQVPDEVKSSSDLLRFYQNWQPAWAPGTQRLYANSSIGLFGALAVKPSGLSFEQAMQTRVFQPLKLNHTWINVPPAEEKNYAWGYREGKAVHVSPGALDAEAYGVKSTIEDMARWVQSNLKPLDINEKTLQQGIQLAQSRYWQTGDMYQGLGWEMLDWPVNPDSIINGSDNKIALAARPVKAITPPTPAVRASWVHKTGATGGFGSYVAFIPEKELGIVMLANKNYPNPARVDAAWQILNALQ
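AmpC (5.3 nM in the dispensed reagent) in 20 mM phosphate pH 7.0 with 0.01% (detergent screen) or 0.0001% Triton X-100 was preincubated with compounds for 15 min at room temperature. Nitrocefin was then added from an 800 uM solution, and hydrolysis was followed at 480 nm.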
AmpC detergent = blocks E. coli AmpC beta-lactamase in detergent assay. Potency, µM (doses to about 114 µM), for inactives: at the top dose activity change, negative = inhibition, usual class: inhibitors. 0.041% of 370,000 active. AID 485294. AmpC hydrolysis of nitrocefin, absorbance 480 nm, 0.01% Triton;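 also: 0% = no-compound wells and -100% = no-enzyme wells; nearly all actives have a fitted effect of over 25% in size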
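AmpC (5.3 nM in the dispensed reagent) in 20 mM phosphate pH 7.0 with 0.01% (detergent screen) or 0.0001% Triton X-100 was preincubated with compounds for 15 min at room temperature. Nitrocefin was then added from an 800 uM solution, and hydrolysis was followed at 480 nm.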
Giardia FBPA inh = inhibitors of Giardia lamblia fructose-1,6-bisphosphate aldolase; purified Giardia FBPA; A8B2U2; Potency, µM (top dose mostly 59.6 µM), for the others: at the top dose activity, negative = inhibition, hits mostly inhibitors; 0.71% of 290,000 active; also: nearly all actives have a fitted effect of over 55% in size
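40 nM FBPA preincubated 10 min at RT with compound (up to 57.5 uM final), then substrate plus GAPDH/TPI/NAD/arsenate coupling and diaphorase/resazurin added. Fluorescence read after 20 min at RT, 525/598 nm.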
Starred values were filed as active, the others as inactive; ? = inconclusive; . = not tested or not shown. Compounds with a hit are over-represented: about 1.1% of the library has one in this group of screens. Calls follow the shape of the dose curve; as a rule, active = well fitted curve in the direction sought with a large enough effect; inconclusive = small, poorly fitted or top-dose-only effect, or another doubt; inactive = no such curve, though single readings can be large; an effect the other way counts as inactive or inconclusive. Unless noted, % is scaled to controls: 0 for no effect and ±100 for the full control effect; potency is read from the fitted curve at half-maximal effect.

SMILES | AMA1-RON2 inh | AmpC inh no detg | AmpC detergent | Giardia FBPA inh
O=C1c2ccccc2C(=O)c2c(NCc3cccnc3)cccc21 | ? | -13% | -10% | -6%
O=c1c(-c2c(O)cc(O)c3c(=O)cc(-c4ccc(O)cc4)oc23)c(-c2ccc(O)cc2)oc2cc(O)cc(O)c12 | -30% | 20µM* | 2% | -10%
O=C(Nc1cccc(C(=O)Nc2ccc(F)cc2F)c1)c1ccccc1 | 4% | -12% | -18% | -8%
CCOc1ccc(/C=C/C(=O)c2cccs2)cc1 | . | . | . | 0%
CN(C)c1ccc(N=Nc2nc3ccccc3n2C)cc1 | 4µM* | -12% | -5% | -10%
CCc1ccc(-n2nc(C)c3c(C)cc(=O)n(Cc4nc(-c5ccccc5)oc4C)c32)cc1 | . | . | 17% | .
O=C(NC1=C(Nc2ccc(Cl)cc2)C(=O)c2ccccc2C1=O)c1ccccc1 | -5% | -29% | 1% | ?
Cc1snc(SCc2ccc(F)cc2)c1C#N | 0% | -24% | -6% | 10%
CC1=C(C)C(=O)C(N2CCOCC2)=CC1=O | 4% | -9% | -9% | 1.4µM*
O=c1c(-c2ccc(O)cc2)coc2cc(O)cc(O)c12 | 8% | -42% | -2% | 4%
CN1CCN(C(=O)CCN2C(=O)/C(=C/c3ccc(F)cc3)SC2=S)CC1 | -19% | 33% | -1% | .
CCC(C)Nc1sc(S(=O)(=O)CC)nc1S(=O)(=O)c1ccc(C)cc1 (centres undefined) | . | . | 22% | .
COc1ccc(CCNC(=S)NC(=O)c2ccccc2)cc1C | 37% | 11µM* | -6% | -11%
O=C(O)c1cc(O)ccc1O | 0% | . | . | .
O=C(N/N=C/c1ccc(Br)s1)c1c[nH]c2ccccc12 | -1% | 25µM* | -7% | 2%
CN(C1=C(NC(=O)c2ccc(Cl)cc2)C(=O)c2ccccc2C1=O)c1ccccc1 | 10µM* | -18% | -1% | ?
NC(=O)C1(N2CCCCC2)CCN(Cc2nc3ccccc3c(=O)[nH]2)CC1 | 17% | 0.32µM* | 4% | -1%
CCOc1ccc(-c2cc(C(=O)N3CCN(c4cccc(C(F)(F)F)c4)CC3)c3ccccc3n2)cc1 | . | . | 4% | .
CCOC(=O)N1CCC(NC(=O)CCCN2C(=O)CSc3ncccc32)CC1 | 29% | . | 0% | 3%
Cc1nnc(N/N=C/c2ccccc2O)n1N | 46% | -8% | 5% | 7.1µM*
CC1CCCCC1NC(=O)Cc1ccc(S(=O)(=O)N2CCOCC2)s1 (centres undefined) | 9% | 35µM* | ? | .
CCC1=NN2C(=N)/C(=C/c3ccc(OS(=O)(=O)c4ccccc4)cc3)C(=O)N=C2S1 | 123% | 28µM* | -9% | -1%
CCOc1ccc(Oc2ccc(S(=O)(=O)N3CCOCC3)cc2N)cc1 | -7% | 11% | -10% | 0%
O=C(O)Cn1c2ccccc2c2ccccc21 | -4% | -13% | 11% | 5%
CCCc1nc(C(C)(C)O)c(C(=O)O)n1Cc1ccc(-c2ccccc2-c2nn[nH]n2)cc1 | . | -57% | 45µM* | -22%
SMILES | AMA1-RON2 inh | AmpC inh no detg | AmpC detergent | Giardia FBPA inh
Nc1nc(-c2ccccc2)c(CCCOc2ccc(NC(=O)CBr)cc2)c(=O)[nH]1 | 9% | . | . | .
COC(=O)[C@]12CCCCC=C1N(Cc1ccccc1)C(=O)[C@H](CC(=O)N1CCN(C(=O)c3ccco3)CC1)C2 | -6% | . | . | .
O=C(c1cc(S(=O)(=O)N2CCCC2)c[nH]1)N1CCN(c2cccc(Cl)c2)CC1 | . | . | -8% | .
O=S(=O)(Nc1cc(O)cc2cccnc12)c1ccc(Cl)s1 | . | . | . | 3.2µM*
O=C(NCc1ccncc1)[C@@H]1CCCN1C(=O)[C@H]1CCCN1C(=O)c1cccc2ccccc12 | -5% | . | . | .
COc1cccc(NC(=O)Nc2nnc(CC(=O)NCc3ccccc3)s2)c1 | -4% | 25µM* | -6% | 7%
CC(C)c1cc2c(c(O)c1O)[C@@]1(C(=O)O)CCCC(C)(C)[C@@H]1CC2 | . | . | . | 10µM*
Cc1sc2nc(C(C)C)nc(SCC(=O)NC3CC3)c2c1C | 5% | -13% | 14µM* | 10%
Cn1c(N=Nc2ccccc2)nc2ccccc21 | -24% | -5% | -12% | -23%
O=C(/C=C/c1cccc([N+](=O)[O-])c1)Nc1cccc(NC(=O)c2ccco2)c1 | -29% | 3.2µM* | ? | -8%
